KB-V1 cytotox: qHTS assay for MDR1-selective chemotherapeutics: Primary screen using the drug-selected MDR subline cells KB-V1 | actives 3.4% (n = 400,000) | AID 1347076, 2019 | KB-V1 MDR cells viability, CellTiter-Glo, 72 h | Potency, µM (series often up to 46.1 µM), hits mostly cytotoxic; also: % is scaled to controls: 0 for no effect and ±100 for the full control effect; nearly all actives have a fitted effect of over 60% in size
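Cells of the MDR subline KB-V1 are plated, dosed with compound at multiple concentrations, and incubated 72 h at 37 degrees C; CellTiter-Glo is then added and luminescence read after 10 min.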
HepG2 viability: qHTS for Inhibitors of TGF-b: Cytotox Counterscreen; actives 0.76% (n = 410,000); HepG2 CAGA-GFP viability, ATP luminescence, 18 h; Potency, µM (titrated, usually from 46.1 µM), without a hit: top-dose activity change, negative = cytotoxicity, actives largely listed as cytotoxic
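CellTiter-Glo luminescence gave cytotoxicity after 18 hours at 37 degrees C. The cells were HepG2 CAGA-GFP in 1% FBS DMEM, stimulated with 500 pg/mL TGF-beta after compound addition. %Activity was normalised to no-cell wells (complete cell-killing) and DMSO (no toxicity), and curves were fitted and classified.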
TGFb SMAD3 inh: qHTS for Inhibitors of TGF-b. HepG2 CAGA-GFP TGF-b/SMAD3 reporter, GFP fluorescence, 18 h; TGF-beta stimulated, 500 pg/mL final. Potency, µM (titrated, usually from 46.1 µM), without a hit: at the highest dose activity, negative = inhibition, hits mostly inhibitors. actives 1.2% (n = 410,000); also: % is scaled to controls: 0 for no effect and ±100 for the full control effect; nearly all actives have a fitted effect of over 65% in size
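Cell-based qHTS in HEPG2 carrying a CAGA-GFP Smad reporter; compounds added before 500 pg/mL final TGF-beta, 18 h incubation at 37 degrees C, GFP fluorescence quantified per cell by imaging cytometry.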
HT1080NT lethal: qHTS for induction of synthetic lethality in tumor cells producing 2HG: qHTS for the HT-1080-NT fibrosarcoma cell line | HT-1080-NT fibrosarcoma viability, CellTiter-Glo ATP luminescence, 48 h | Potency, µM (series often up to 46.1 µM), without a hit: top-dose activity, negative = less viability, hits mostly cytotoxic | actives 1.6% (n = 360,000);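 also: NT is the 2HG producing partner of a matched IDH1 knockdown line; 0% = DMSO-treated cells and -100% = media-only wells without cells; nearly all actives have a fitted effect of over 55% in size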
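Viability of the 2HG-overproducing fibrosarcoma line after 48 hours of compound exposure at 37 degrees C was determined by luminescence with CellTiter-Glo, and concentration-effect curves were then fitted and categorized.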
KB-3-1 cytotox: qHTS assay for MDR1-selective chemotherapeutics: Primary screen using the parental adenocarcinoma cell KB-3-1; Potency, µM (titrated, usually from 46.1 µM), usual class: cytotoxic; AID 1347075, 2019; actives 1.4% (n = 400,000); KB-3-1 viability, CellTiter-Glo ATP luminescence, 72 h; also: % is scaled to controls: 0 for no effect and ±100 for the full control effect; nearly all actives have a fitted effect of over 60% in size
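Parental KB-3-1 adenocarcinoma cells in phenol-red-free DMEM with 10% FBS were pin-treated with compounds at several concentrations, incubated 72 h at 37 °C, and viability read by CellTiter-Glo luminescence; concentration-effect curves were fitted after normalization.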
HT1080 IDH1KD tx: qHTS for induction of synthetic lethality in tumor cells producing 2HG: qHTS for the HT-1080-IDH1KD cell line; actives 2% (n = 360,000); HT-1080 IDH1 knockdown viability, ATP luminescence, 48 h; Potency, µM (doses to about 46.1 µM), for the others: top-dose activity, negative = toxicity, hits mostly cytotoxic; AID 686971, 2013;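 also: 0% = DMSO wells and -100% = cell-free medium wells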
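Knockdown cells (IDH1KD HT-1080) received compounds 2 h after plating at 750 cells/well and were kept 48 h at 37 °C in 5% FBS RPMI. A CellTiter-Glo luminescence read gave % activity for curve fitting.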
* marks the source's active call; other numbers are inactive results; i = inactive; u = inconclusive; x = no result shown. Shown are actives, neighbours in structure and some others; about 6.6% of the full set was active somewhere. Calls follow the shape of the dose curve; as a rule, active = well fitted curve in the direction sought with a large enough effect; inconclusive = small, poorly fitted or top-dose-only effect, or another doubt; inactive = no such curve, though single readings can be large; an effect the other way counts as inactive or inconclusive. Potency is read from the fitted curve at half-maximal effect.

SMILES | KB-V1 cytotox | HepG2 viability | TGFb SMAD3 inh | HT1080NT lethal | KB-3-1 cytotox | HT1080 IDH1KD tx
COC(=O)c1ccc(NC(=O)c2nc(SCc3ccccc3F)ncc2Cl)cc1 | i | 4.4% | -0.6% | x | i | x
COc1ccc(C(=O)Nc2sc(C(=O)N(C)C)c(C)c2C#N)cc1[N+](=O)[O-] | 18.4µM* | -5.4% | -0.4% | -1.2% | u | -1.0%
COc1ccc(/C=C2/C(=O)OCc3cc(OC)c(OC)cc32)cc1 | 3.66µM* | -2.6% | 3.2% | 3.26µM* | u | 2.31µM*
Cn1c(-c2ccccc2)cc2ccccc21 | i | -27.1% | -24.2% | -1.1% | i | 8.5%
O=C(CC(=O)c1cc(Cl)ccc1O)c1ccccc1 | u | 11.2µM* | u | u | u | u
CCc1ccc(NCc2cc3ccc(OC)cc3n(CC(=O)Nc3ccc(F)cc3F)c2=O)cc1 | u | 0.1% | 23.6% | x | u | x
O=C(Cn1c(=O)oc2cc(S(=O)(=O)NCc3ccccc3)ccc21)N(CCO)Cc1ccccc1 | i | -14.8% | u | x | u | x
O=C(CSc1nnc(NC(=O)c2c(F)cccc2F)s1)NC1CCCCC1 | i | 3.0% | 2.4% | 5.5% | i | 11.1%
Cc1cccc(Cn2nc(C(C)(C)C)cc2C(=O)Nc2ccc(F)cc2)c1 | u | 12.6µM* | u | u | u | u
CCc1ccc(-c2cc(C)no2)cc1S(=O)(=O)N1CCN(c2cccc(Cl)c2)CC1 | u | 4.5% | -12.0% | x | 3.66µM* | x
Cc1nn(Cc2ccccc2)c(Cl)c1C(=O)OCc1nnc(-c2ccccc2)o1 | 7.31µM* | 2.2% | 0.0% | -6.4% | i | -17.5%
O=C1CCCc2c1cc(C(=O)NCc1ccco1)c(=O)n2-c1ccc(Cl)cc1 | 16.4µM* | 4.1% | -16.1% | 11.2% | u | 9.3%
CCCCN(C(=O)CC1CCCC1)c1c(N)n(Cc2ccccc2)c(=O)[nH]c1=O | i | -5.6% | -9.7% | -5.3% | i | -1.0%
O=C1CC(C(=O)N(c2ccc(F)cc2)C(C(=O)NC2CCCC2)c2ccccn2)CS1 (stereo not given) | 11.6µM* | 5.3% | 1.9% | 0.0% | i | -24.6%
COc1ccc(-c2cn3cc(C)ccc3n2)cc1F | u | 15.8µM* | u | -8.6% | i | -2.2%
Oc1ccc(C23CCCC2C2(CCCC2)c2ccc(O)cc2O3)c(O)c1 (stereo not given) | i | -51.0% | u | u | u | -17.4%
CCCn1c(NCc2ccccc2NS(=O)(=O)c2ccc(C)cc2)nc2ccccc21 | 16.4µM* | -9.8% | 0.0% | u | u | u
Cc1cc(/C=C2\SC(=Nc3ccccc3)NC2=O)c(C)n1-c1ccc(S(N)(=O)=O)cc1 | u | -51.5% | 12.6µM* | 7.31µM* | 4.11µM* | 5.17µM*
CCOc1ccc(C2C(C(=O)Nc3ccccc3OC)=C(C)Nc3c(C(=O)Nc4cccc(C)c4)cnn32)cc1 (stereo not given) | x | -0.5% | -10.3% | x | x | x
CC(=O)Nc1ccc(-c2csc(Nc3ccc(S(N)(=O)=O)cc3)n2)cc1 | i | -16.1% | 6.5% | -9.0% | i | 1.8%
Cc1nc2sc(C(N)=O)c(N)c2c(-c2ccc(Br)cc2)c1C(=O)Nc1ccc(Cl)cc1 | u | -94.8% | u | x | i | x
N#CC1=C(N)SC(N)=C(C#N)C1c1cccc(Oc2ccccc2)c1 | i | -19.5% | u | u | i | u
CCCOc1ccc(CNC(=O)C2CCN(c3nc4ccccc4nc3C(F)(F)F)CC2)cc1 | i | -1.1% | u | x | i | x
